Reference: PubChem BioAssay (NCI)
About 83,000 compounds went through this panel and 20% of them were active in at least one assay; those are over-represented in the sample as a whole.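 Compound tested at a single concentration for 48 hours in 96-well plates; a percent growth value below 10 was scored as active.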 Activity calls are given as the source filed them.

test system: OVCAR-8 ovarian; experiment: NCI-60 one-dose screen, 48 h (100 = growth as untreated, 0 = no growth, -100 = all killed); settings: 10 µM unless noted
Protocol: Growth inhibition of the OVCAR-8 human tumor cell line is measured as a screen for anti-cancer activity. Cells are grown in 96 well plates and exposed to the test compound for 48 hours. Compounds are tested at a single concentration, which is 10^-5 M for most compounds. The reported endpoint is percent growth (GI% or GIPRCNT), where numbers from 0 - 100% represent growth inhibition, and numbers from -100% - 0 represent cell death. For example, a value of 40 represents 60% growth inhibition. A value of 0 means no net growth occurred over the course of the experiment. A value of -40 indicates 40% of cells at the beginning of the experiment died by the end of the experiment. A value of -100 means all cells are dead at the end of the experiment.
NCI-60 Human Tumor Cell Lines Screen was performed using the standard one-dose NCI protocol, which is described in more detail at https://dtp.cancer.gov/discovery_development/nci-60/default.htm.
Compounds with GIPRCNT values below 10 were considered active. Activity score was based on GIPRCNT using the following formula: […]
Score is 0 for GIPRCNT values of 100 or above, 50 for GIPRCNT values of 0, and 100 for GIPRCNT values of -100.

Compound	growth
O=C1CCCN1c1cccc2cccnc12	103% (inactive)
Cc1[nH]n(C(=O)c2ccncc2)c(=O)c1N=Nc1ccc(F)c(Cl)c1	103% (inactive)
C=Cc1cc[n+](CCCCCCCCCCCC)cc1	112% (inactive)
C/C(=C(/c1ccccc1)c1ccc(OCC(O)CNCCN2CCOCC2)cc1)c1ccccc1 (stereo not given)	78.2% (inactive)
COc1ccc2c(Nc3ccc(NS(C)(=O)=O)cc3)c3ccccc3nc2c1	8% (active)
COc1ccc(C(O)c2cc3c(N)c(C(=O)Nc4cccc(OC)c4)sc3nc2C)cc1 (stereo not given)	5.76% (active)
COC(=O)Nc1ccc(NC(=O)OC)cc1	94.6% (inactive)
CCCCCCC/C=C/[C@H]1O[C@]2(O)C(=O)C=C3C[C@@H](O[C@@H]4O[C@H](CO)[C@@H](O)C(O)[C@@H]4O)C[C@@H]3[C@H]2C=C1C (stereo not given in full)	-20.5% (active)
O=C(Nc1ccc2ncnc(Nc3ccc(Oc4cccc(F)c4)c(Cl)c3)c2c1)c1ccc(CNCCO)cc1	31.5% (inactive)
CC(=O)CCSc1ccc(OC(C)=O)cc1	96.6% (inactive)
CC(=O)Nc1ccc(S(=O)(=O)NC2CCCCC2)cc1	101% (inactive)
COc1cc(OC)cc(C2C3=C(COC3=O)Nc3cc(OC)ccc32)c1 (stereo not given)	8.63% (active)
Nc1nc(N)nc(NCc2ccccc2)n1	117% (inactive)
O=CNc1cc(Cl)cc(Cl)c1	99.8% (inactive)
C=C(C)[C@@H]1CC[C@]2(C(=O)O)CC[C@]3(C)[C@H](CC[C@@H]4[C@@]5(C)C[C@@H](CC#Cc6ccc(Br)cc6)C(=O)C(C)(C)[C@@H]5CC[C@]43C)[C@@H]12	35.6% (inactive)
NC(=S)N/N=C(/c1ccccc1)c1ccccc1N	64.7% (inactive)
O=C(Nc1nc2ccc(C(=O)N3CCN(c4ccc(Cl)c(Cl)c4)CC3)cc2s1)c1ccc(NCCc2ccccc2)c([N+](=O)[O-])c1	97.3% (inactive)
COc1cc2nc(-c3ccc(C(F)(F)F)cc3)cc(OCCN3CCCC3)c2cc1OC	91% (inactive)
CCCCCCCCCCCCCCCCCCOc1ccccc1N	70.9% (inactive)
O=C1OC(=O)C2C1CC=CC2c1ccccc1 (stereo not given)	95.3% (inactive)

Compound	growth
Cc1n[nH]c(C)c1-c1c(C)n[nH]c1C	12.4% (inactive)
COc1cc2c(cc1[N+](=O)[O-])-c1ccc([N+](=O)[O-])cc1/C2=N\O	80.1% (inactive)
O=C1C(=O)c2c(nc3ncccn23)-c2ccccc21	-60.7% (active)
CCCCOc1ccc(/C=N/Nc2cc(C)nc3ccc(Cl)cc23)cc1	-58.5% (active)
CN1CCN(CCCNc2nccc(-c3c(-c4ccc(F)c(O)c4)nc4sccn34)n2)S1(=O)=O	96.1% (inactive)
Fc1ccccc1CSc1ncnc2nc[nH]c12	80.5% (inactive)
O=C(N/N=C/c1ccc(F)cc1)c1ccccc1Nc1cccc(C(F)(F)F)c1	89.5% (inactive)
O=C(CNCCO)Nc1ccc2ncnc(Nc3ccc(OCc4cccc(F)c4)c(Cl)c3)c2c1	80.4% (inactive)
Cc1cccc(Oc2ccc(Nc3ncnc4ccc(NC(=O)CNCCO)cc34)cc2Cl)c1	66.7% (inactive)
O=c1[nH]nc(-c2ccc(Cl)cc2)cc1Cc1cccc([N+](=O)[O-])c1	101% (inactive)
CCCCN(CCCC)CCc1c(C)cc(C)c(CCN(CCCC)CCCC)c1O	47.5% (inactive)
O=C(Nc1sc2c(c1C(=O)O)CCCC2)c1cccc(C(F)(F)F)c1	94.6% (inactive)
COc1cccc2cc(-c3cc4ccccc4[nH]3)/c(=N/C(=S)Nc3ccc(C)cc3)oc12	54% (inactive)
C#Cc1cccc(NC(=O)Nc2ccc(NC(=O)CCl)cc2)c1	-14.9% [8.25 µM] (active)
O=C1Nc2c(ccc(Cl)c2Cl)/C1=C/c1ccc(F)cc1	97.9% (inactive)
O=C(O)CNC(=O)CN1C(=O)c2ccccc2C1=O	94.4% (inactive)
O=C1NC(=O)C(=Cc2cn(Cc3ccccn3)c3ccccc23)C(=O)N1	101% (inactive)
COc1cc2nc(-c3ccc(C#N)cc3)[nH]c(=O)c2cc1OC	102% (inactive)
C=C(C)[C@@H]1CC[C@]2(C(=O)NCCCN(CCC#N)CCC#N)CC[C@]3(C)[C@H](CC[C@@H]4[C@@]5(C)CCC(=O)C(C)(C)[C@@H]5CC[C@]43C)[C@@H]12	97.9% (inactive)
Cc1cc2cc3cc(C)c(N)cc3[n+](C)c2cc1N	1.23% (active)
